# High-throughput results (PubChem)
# Most compounds without a hit are left out; they make up all but 11% or so of the library.
# G9a inh = G9a (human) methyltransferase inhibition. G9a H3K9 monomethylation, AlphaScreen, 2 h. Q96KQ7. 8.8% of 350,000 active. Potency, µM (series often up to 102 µM), for inactives: at the highest dose activity, negative = inhibition, hits mostly inhibitors; also: % is scaled to controls: 0 for no effect and ±100 for the full control effect; nearly all actives have a fitted effect of over 75% in size
#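 Readings reflect AlphaScreen signal from monomethyl-H3K9 antibody detection. HMT at 20 nM; substrate b-H3K9 500 nM; cofactor SAM 20 uM; 2 h RT reaction; compounds tested as titrations in qHTS with 15 min preincubation.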
# HP1b chromo inh = HP1-beta chromodomain-methylated histone interaction inhibition; P83916; AlphaScreen HP1-beta / biotin-H3K9me3 peptide binding; Potency, µM (top dose mostly 114 µM), inactives show top-dose activity change, negative = inhibition, most hits filed as inhibitors; 0.56% of 390,000 active; AID 540317; also: nearly all actives have a fitted effect of over 70% in size
#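 HP1-beta protein (50 nM final) preincubated 30 min at room temperature with biotinylated H3(1-18)K9me3 peptide (50 nM) in PBS pH 7.4, 0.01% Tween-20, then compound added for 30 min. AlphaScreen streptavidin donor/nickel chelate acceptor beads (10 ug/mL final), 30 min dark, luminescence read.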
# VDR inh = inhibitors of human vitamin D receptor | P11473 | VDR-SRC2-3 peptide fluorescence polarization, 2 h | Potency, µM, for the others: max response, negative = inhibition, actives largely listed as inhibitors | 0.93% of 400,000 active | AID 504847; also: % is scaled to controls: 0 for no effect and ±100 for the full control effect
#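 Fluorescence polarization assay of small-molecule disruption of VDR binding to coregulator peptide SRC2-3. Compounds and controls pin-transferred, then read after 2 h incubation at ambient room temperature.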
# BAZ2B inh = inhibitors of human BAZ2B bromodomain | Q9UIF8 | Potency, µM (doses to about 114 µM), for the others: at the top dose activity change, negative = inhibition, actives largely listed as inhibitors | 4.4% of 360,000 active | AID 504333 | AlphaScreen BAZ2B-H3K14Ac peptide displacement; also: % is scaled to controls: 0 for no effect and ±100 for the full control effect; nearly all actives have a fitted effect of over 60% in size
#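 BAZ2B 50 nM plus b-H3(5-23)K14Ac 50 nM, PBS pH 7.4/0.01% Tween-20, 30 min RT; compound added (max 110 uM), 30 min RT; streptavidin donor/Ni-chelate acceptor beads 10 ug/mL final, 20 min dark; AlphaScreen read.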
# PLK1 PBD inh = PLK1 (human) polo-box domain binding inhibition; Potency, µM, for the others: max response, negative = inhibition, usual class: inhibitors; Plk1 PBD binding of FITC phosphopeptide, fluorescence polarization; AID 720504; P53350; 2.8% of 360,000 active; also: series mostly up to about 57 µM; % is scaled to controls: 0 for no effect and ±100 for the full control effect; nearly all actives have a fitted effect of over 65% in size
# JMJD2A Tudor inh = blocks the human JMJD2A Tudor domain; AlphaScreen JMJD2A-Tudor / H3K4me3 peptide binding; 4.4% of 390,000 active; Potency, µM (top dose mostly 114 µM), inactives show at the highest dose activity change, negative = inhibition, actives largely listed as inhibitors; also: % is scaled to controls: 0 for no effect and ±100 for the full control effect; nearly all actives have a fitted effect of over 50% in size
# Target sequence (O75164 whole entry, looked up, the tested form may be a part): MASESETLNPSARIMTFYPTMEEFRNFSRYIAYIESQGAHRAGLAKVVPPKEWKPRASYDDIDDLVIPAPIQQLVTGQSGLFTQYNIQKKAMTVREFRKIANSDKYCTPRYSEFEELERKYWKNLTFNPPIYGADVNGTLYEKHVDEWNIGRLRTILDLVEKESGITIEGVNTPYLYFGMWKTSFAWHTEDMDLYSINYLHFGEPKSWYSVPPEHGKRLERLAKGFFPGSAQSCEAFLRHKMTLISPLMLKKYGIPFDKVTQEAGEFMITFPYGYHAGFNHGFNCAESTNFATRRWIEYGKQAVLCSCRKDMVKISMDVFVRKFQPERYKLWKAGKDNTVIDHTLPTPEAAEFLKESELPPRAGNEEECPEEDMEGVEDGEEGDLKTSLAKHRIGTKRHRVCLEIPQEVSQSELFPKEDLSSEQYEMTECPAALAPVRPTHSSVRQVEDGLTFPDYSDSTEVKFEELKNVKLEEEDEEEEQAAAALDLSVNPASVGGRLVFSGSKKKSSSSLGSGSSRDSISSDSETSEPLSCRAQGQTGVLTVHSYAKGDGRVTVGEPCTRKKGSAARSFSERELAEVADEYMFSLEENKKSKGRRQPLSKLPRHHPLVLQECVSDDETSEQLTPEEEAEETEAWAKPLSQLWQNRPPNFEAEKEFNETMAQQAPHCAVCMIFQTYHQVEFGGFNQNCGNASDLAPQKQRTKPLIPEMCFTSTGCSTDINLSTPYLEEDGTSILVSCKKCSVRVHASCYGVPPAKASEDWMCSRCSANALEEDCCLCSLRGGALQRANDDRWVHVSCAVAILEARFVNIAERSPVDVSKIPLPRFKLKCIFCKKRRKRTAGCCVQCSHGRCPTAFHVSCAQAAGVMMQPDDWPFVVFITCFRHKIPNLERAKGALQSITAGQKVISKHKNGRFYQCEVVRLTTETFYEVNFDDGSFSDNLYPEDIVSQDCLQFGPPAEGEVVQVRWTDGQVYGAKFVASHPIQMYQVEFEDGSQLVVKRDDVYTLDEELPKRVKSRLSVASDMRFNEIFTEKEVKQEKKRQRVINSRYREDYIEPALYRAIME
# Active calls of the source: *; u = inconclusive; x = no result given; [ ] = another dose, or the depositor's remark. Calls follow the shape of the dose curve; as a rule, active = well fitted curve in the direction sought with a large enough effect; inconclusive = small, poorly fitted or top-dose-only effect, or another doubt; inactive = no such curve, though single readings can be large; an effect the other way counts as inactive or inconclusive. Potency is read from the fitted curve at half-maximal effect.
SMILES,G9a inh,HP1b chromo inh,VDR inh,BAZ2B inh,PLK1 PBD inh,JMJD2A Tudor inh
COc1cc(/C=N/NS(=O)(=O)c2ccc(C)c([N+](=O)[O-])c2)ccc1O,u,15%,-25%,x,u,-9%
Cc1ccc(-n2nc(CO)c(C(=O)NCc3ccccn3)n2)cc1,-44%[59 µM],38%,13%,-2%,x,-10%
CCn1c(=NC(=O)c2ccc(S(=O)(=O)N3CCCC3)cc2)sc2cc(Br)ccc21,9%[59 µM],39%,-1%,-4%,x,0%
NC(=O)COC(=O)c1cccc2c1-c1ccccc1C2=O,-33%,18%,0%,-9%,-15%,-12%
CCC1CCCCN1C(=O)Cn1c(=O)n(CCCCCC(=O)NCc2ccc(F)cc2)c(=O)c2sccc21 (stereo not given),17%[59 µM],63%,20%,22%,x,-3%
CCc1ccc(NC(=S)Nc2cccc3cnccc23)cc1,45µM*,-4%,u,u,-51%,-15%
CCN1C(=O)C(=O)N(CC(=O)N2CCN(c3ccccc3)CC2)C1=O,u,33%,14%,2%,-2%,0%
CCCC[C@@H]1C=C(C(=O)O)[C@H](c2ccc(Cl)cc2)N1S(=O)(=O)c1ccc(C)cc1,x,16%,u,x,u,-17%
COc1ccc(N2CC(NC(=O)COc3ccc4ccccc4c3)CC2=O)cc1 (stereo not given),-3%[59 µM],5%,10%,-2%,x,-25%
O=C(CSC1=NS(=O)(=O)c2ccccc2N1)NCc1ccc(F)cc1,4%,35%,-25%,8%,-16%,-24%
COc1ccccc1N(CC(=O)Nc1ccc2c(c1)OCO2)S(=O)(=O)c1ccccc1,28µM*,-4%,-7%,56µM*,-7%,u
COC(=O)C(C)N1C(=O)S/C(=C\c2cc(C)n(-c3ccccn3)c2C)C1=O (stereo not given),56µM*,0%,13%,u,-7%,u
COc1ccc(/C=N/NC(=O)/C(=C/c2ccccc2)CCO)cc1,37%[59 µM],1%,u,-1%,27µM*,79µM*
Nc1ccc(Sc2ccc([N+](=O)[O-])cc2)cc1,56µM*,u,3%,35µM*,-9%,u
Cc1c(CC(=O)NCCc2ccc(Cl)cc2)c(=O)oc2c(C)c3occ(C(C)(C)C)c3cc12,-2%[59 µM],39%,6%,-14%,x,-3%
COc1ccc(NS(=O)(=O)c2ccc(-c3n[nH]c(=S)n3Cc3ccccc3)cc2)cc1,4µM*,-15%,-13%,-35%,u,25µM*
O=C(Nc1ccccc1F)c1ccc(Cn2nc(N3CCN(c4ccccc4)CC3)ccc2=O)o1,u,8%,7%,32µM*,x,50µM*
Cc1nn(Cc2ccccc2)c(C)c1C(=O)OCC(=O)c1cc(C)n(C2CC2)c1C,-14%[59 µM],3%,3%,u,-5%,-30%
CCCN1CCC(=O)N(C(CSc2ccc(OC)cc2)c2ccccc2)CC1 (stereo not given),x,32%,-21%,x,x,-19%
CN(C)c1ccc(N2CN=C3SCC(=O)N3C2)cc1,u,56µM*,u,25µM*,1%,50µM*
C/C=C/c1ccc2c(c1)O[C@H](CN(C)C(=O)NC1CCCC1)[C@H](C)CN([C@H](C)CO)S2(=O)=O,x,x,x,x,-24%,x
O=C(O)c1ccc(N=NNc2cccc([N+](=O)[O-])c2)cc1,45µM*,-4%,4%,-30%,-8%,-16%
CCCC(=O)NC(=S)Nc1ccccc1C(=O)OC,40µM*,-8%,-17%,9%[57.1 µM],30µM*,-16%[11.4 µM]
CC(=O)Oc1ccc(C(=O)Nc2cccc(-c3nnc(-c4ccco4)o3)c2)cc1,50µM*,17%,18%,-29%,-6%,-20%
O=C(CSc1ccc(-c2ccccn2)nn1)NCc1ccc(F)cc1,-16%,12%,9%,3.2µM*,-13%,7.9µM*
SMILES,G9a inh,HP1b chromo inh,VDR inh,BAZ2B inh,PLK1 PBD inh,JMJD2A Tudor inh
O=C1CSC(=NC2CCCCC2)N1,13%[12.7 µM],48%,u,1%,u,-2%
COc1ccc(CNC(=O)c2ccc3c(=O)n(CCCN4CCCC4=O)c(=S)[nH]c3c2)cc1,15%[59 µM],9%,-13%,-17%,-12%,-20%
O=C(Cc1ccccc1Cl)NCc1cccnc1,x,31%,3%,-1%,-6%,-12%
c1ccc2c3c([nH]c2c1)[C@@H]1[C@H]2CC[C@H]([C@H]4CCCN[C@H]42)N1CC3,10µM*,x,-1%,x,x,x
CCN(CCCNC(=O)CN1N=C(c2ccccc2)CCC1=O)c1ccccc1,11µM*,5%,6%,-39%,x,u
Cc1cc(-c2nnnn2-c2ccc(F)cc2)no1,15%,12%,-7%,-8%,-13%,4%
O=C1CCc2cc(NS(=O)(=O)c3ccc([N+](=O)[O-])cc3)cc3c2N1CC3,45µM*,21%,12%,3%,-4%,-19%
NC(=O)c1nsc(C(=O)N(Cc2ccccc2Cl)C(C(=O)NCC2CCCO2)c2ccc(O)cc2)c1N (stereo not given),-1%,-13%,-20%,-2%,-1%,-15%
O=C(CN(c1ccc(Cl)c(C(F)(F)F)c1)S(=O)(=O)c1ccccc1)N1CCc2ccccc2C1,13%[59 µM],45%,5%,1%,x,2%
CC12CCC(c3n[nH]c(=S)nc31)C2(C)C (stereo not given),8.9µM*,-31%,5%,-11%,-11%,20µM*
COc1ccc(N2CCN(C(=O)c3ccc(CNS(=O)(=O)c4cccc(OC)c4)cc3)CC2)cc1,u,-18%,-1%,u,0%,u
COc1ccc(/C=C2/SC(=O)NC2=O)cc1,79µM*,35%,21%,-34%,0%,-10%
O=c1c2c(-c3ccc([N+](=O)[O-])cc3)csc2nc2n1CCC2,7.9µM*,u,-14%,-1%,27µM*,-30%
COc1ccc2c(c1)c(C(C)=O)c(C)n2C,22%,23%,-7%,-21%,-8%,-5%
COc1ccc(N=Cc2c(OC)ccc3ccccc23)cc1,x,14%,-5%,x,-3%,-11%
Cc1cc(C)nc(Nc2nc(=O)c3ccccc3s2)n1,40µM*,17%,-15%,-4%,-17%,-10%
CCNS(=O)(=O)c1ccc(NC(=S)NCC2CCCO2)cc1 (stereo not given),x,-8%,u,-4%,24µM*,u
COc1ccc(NC(=O)C2=CC(c3ccc(OC)cc3)=NS(=O)(=O)N2C)cc1,x,-16%,-9%,-38%,-3%,u
COC(=O)COc1ccc(Oc2nc(SC)nc(N(C)C)n2)nn1,1%,34%,7%,5%,-2%,4%
